Data taken from PubChem BioAssay (Tox21).
Records with an inconclusive call do not appear. Calls of active or inactive are those of the source. The call rests on the fitted dose curve; in most records, active means well fitted inhibition curve with a large enough effect in the repeat runs; inconclusive means weak or mixed curves; inactive means no such curve, though single readings can be large or run the other way.
On the % scale 0 is the no-effect control and ±100 the full control effect.

Each compound was assayed against Aromatase (Homo sapiens) (UniProt P11511) (assay: qHTS assay to identify aromatase inhibitors (AID 743083; further: nearly all actives have a fitted effect of over 55% in size)). Details: MCF-7 aro ERE, testosterone-driven ERE luciferase, 24 h; series mostly up to 70.3 µM.
Sequence of Aromatase (Homo sapiens) (P11511 whole entry, looked up): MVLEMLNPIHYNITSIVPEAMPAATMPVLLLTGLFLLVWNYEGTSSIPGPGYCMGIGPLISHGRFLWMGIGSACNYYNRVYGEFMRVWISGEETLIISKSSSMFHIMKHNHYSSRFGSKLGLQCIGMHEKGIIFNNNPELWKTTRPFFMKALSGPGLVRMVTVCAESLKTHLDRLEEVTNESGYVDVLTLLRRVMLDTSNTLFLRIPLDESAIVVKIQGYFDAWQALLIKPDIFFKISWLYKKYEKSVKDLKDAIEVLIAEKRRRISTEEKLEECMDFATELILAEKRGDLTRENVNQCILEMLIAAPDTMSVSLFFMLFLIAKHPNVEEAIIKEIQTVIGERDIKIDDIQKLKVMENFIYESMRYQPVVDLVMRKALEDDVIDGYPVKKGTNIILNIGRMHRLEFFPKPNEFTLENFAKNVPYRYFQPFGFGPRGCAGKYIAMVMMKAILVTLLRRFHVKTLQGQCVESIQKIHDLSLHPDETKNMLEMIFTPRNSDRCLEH
In the case of CCCCC/C=C/CC(=O)OC, the outcome is reported as “inactive”.
With Cc1nc2ccccc2c(=O)o1 the outcome was “inactive”.
CCN(CCO)c1cccc(C)c1 was tested, and the outcome was “inactive”.
For FC(F)(F)/C(=N\OCC1OCCO1)c1ccc(Cl)cc1, the outcome was “inactive”.
For C=CCCCCCCCCCCC, the activity, negative = inhibition was 6.54% [at 8.47 µM] (inactive).
In the case of CCCCCCCCCCCCCC(=O)OC, the outcome is reported as “inactive”.
For NC(Cc1c[nH]c2ccccc12)C(=O)O (stereo not drawn), the outcome was “inactive”.
In the case of CNC(=O)C(c1ccccc1)c1ccccc1, the outcome is reported as “inactive”.
With Cc1nc(C)nc(N2C[C@@H](C)N(c3ccnc([C@@H](C)O)n3)[C@@H](C)C2)n1 the outcome was “inactive”.
With NS(=O)(=O)c1cc2c(cc1Cl)NC(C(Cl)Cl)NS2(=O)=O (stereo not drawn) the outcome was “inactive”.
With O=C(O)c1ccccc1C(=O)Nc1ccc(S(=O)(=O)Nc2nccs2)cc1 the outcome was “inactive”.
In the case of C[C@H](CCC(=O)NCC(=O)O)[C@H]1CC[C@H]2[C@@H]3[C@H](O)C[C@@H]4C[C@H](O)CC[C@]4(C)[C@H]3C[C@H](O)[C@]12C, the outcome is reported as “inactive”.
COc1ccc(/C=N/NC(=O)c2ccncc2)cc1OC was tested, and the outcome was “inactive”.
With C=CCOc1cc(Cl)ccc1C(=O)NCCN(CC)CC the outcome was “inactive”.
CCCCCCCC[Si](OCC)(OCC)OCC was tested, and the outcome was “inactive”.
For O=C(CN1CCN(Cc2ccc3c(c2)OCO3)CC1)N1c2ccccc2Sc2ccccc21, the outcome was “inactive”.
O=C1c2ccccc2-c2ccccc21 was tested, and the outcome was “inactive”.
With CN(C1CCCCC1)S(=O)(=O)c1ccccc1N the outcome was “inactive”.
With O=C1OC(=O)c2cc(Oc3ccc4c(c3)C(=O)OC4=O)ccc21 the outcome was “inactive”.
With Nc1cc(C(=O)O)ccc1Cl the outcome was “inactive”.
CCc1nccnc1C was tested, and the outcome was “inactive”.
With CC(=O)OCCCc1ccccc1 the outcome was “inactive”.
CC(C)COC(=O)CCCCC(=O)OCC(C)C was tested, and the outcome was “inactive”.
In the case of CCN1CN(CC)CN(CC)C1, the outcome is reported as “inactive”.
For CCS(=O)(=O)CCn1c([N+](=O)[O-])cnc1C, the outcome was “inactive”.
In the case of OC[C@@H](O)[C@H](O)[C@@H](O)[C@@H](O)CO, the outcome is reported as “inactive”.
For CCC(=O)OCCC(C)CCC=C(C)C (stereo not drawn), the outcome was “inactive”.
In the case of CCCCCCCCC(=O)OCC, the outcome is reported as “inactive”.
In the case of FC(F)(F)c1ccc(Cl)cc1Cl, the outcome is reported as “inactive”.
In the case of O=c1cc(O)c(Cl)c[nH]1, the outcome is reported as “inactive”.
In the case of CC(=O)c1ccc(OCC(=O)N2CCCCC2)cc1, the outcome is reported as “inactive”.
CCCCCCCCCCCCC was tested, and the outcome was “inactive”.
For COc1ccc(NS(=O)(=O)c2ccc(N)cc2)nn1, the outcome was “inactive”.
